Source: PubChem BioAssay
The list is not random: actives were taken first. Their share in the collection is about 3%.
p53null 39C kill – kills p53 null cells at the nonpermissive temperature. H1299 p53-null (neo) cells, 39C, ATPlite viability, 24 h. Potency, µM (doses to about 46.1 µM), for inactives: at the highest dose activity, negative = cell killing, usual class: cytotoxic. actives 0.97% (n = 55,000);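 also: 0% = DMSO only and -100% = full killing by 100 µM tamoxifen; nearly all actives have a fitted effect of over 50% in size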
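H1299 lung cancer cells, p53-null (H1299-neo) or expressing p53 A138V (H1299-p53A138V), were plated overnight at 37C, then exposed to compounds at up to 46 uM for 24 hr at 39C. Viability was read by ATP-based luminescence.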
S16 F2sN tox – cytotoxicity in S16 Pmp22-F2sN Schwann cells; S16 Pmp22-F2sN Schwann cells viability, CellTiter-Glo, 24 h; Potency, µM (series often up to 57.5 µM), inactives show at the highest dose activity change, negative = cytotoxicity, actives largely listed as cytotoxic; actives 0.48% (n = 43,000); also: nearly all actives have a fitted effect of over 65% in size
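Used to flag compounds lowering reporter output through toxicity, this quantitative HTS measures ATP-based CellTiter-Glo luminescence in S16 Pmp22-F2sN Schwann cells after 24 h compound exposure at 37C.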
SKOV3 invasion – inhibitors of ovarian cancer cell adhesion and invasion in omental model; Potency, µM (top dose mostly 45.8 µM), without a hit: at the highest dose activity change, negative = inhibition, usual class: inhibitors; actives 0.1% (n = 46,000); SKOV3ip1-GFP adhesion/invasion on 3D omental model, fluorescence;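 also: plate controls were DMSO wells for no effect and tomatine positive control wells for full effect; nearly all actives have a fitted effect of over 65% in size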
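qHTS, 4-pt dose (0.36-46 umol/L); SKOV3ip1-GFP, 1,200 cells/well, no FBS; primary omental fibroblast/mesothelial co-culture 48 h pre-grown; 2 h RT + 16 h 37 C; PBS wash, 4% PFA; GFP count 488/509 nm.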
p53null 32C kill – p53 null cell cytotoxicity, permissive temperature | actives 0.62% (n = 55,000) | H1299-neo p53 null cells, ATP luminescence, 24 h, 32C | Potency, µM (titrated, usually from 46.1 µM), inactives show top-dose activity change, negative = cytotoxicity, usual class: cytotoxic;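 also: 0% = DMSO only and -100% = full killing by 100 µM tamoxifen; nearly all actives have a fitted effect of over 55% in size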
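We seeded p53-null H1299-neo cells, incubated them overnight at 37C, and added compounds across a range up to 46 uM. After 24 hours at 32C, ATP reagent was applied for 20 min at room temperature and luminescence recorded.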
PMP22 txn prim – modulates PMP22 transcription in S16 Schwann cells | Potency, µM (doses to about 57.5 µM), for inactives: at the top dose activity change, negative = inhibition, usual class: inhibitors | AID 1508649 | actives 2% (n = 43,000) | S16 Pmp22-F2sN Schwann cells (luciferase reporters placed in the Pmp22 gene), FLuc/NLuc coincidence luminescence, 24 h; active = clear falling dose curves in both reporters; inconclusive = both reporters move, but less clearly or upward; inactive = either reporter flat; the % is the NLuc reporter signal
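Luminescent read-out of sequential FLuc and NLuc signals from a reporter embedded in the Pmp22 3' UTR of S16 Schwann cells, taken after 24 h compound exposure at 37C; compounds reducing both signals score as inhibitors of expression.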
mTORC1 inh – mTORC1 pathway inhibition measured by phospho-rpS6. Potency, µM (doses to about 38.3 µM), for the others: at the highest dose activity change, negative = inhibition, most hits filed as inhibitors. actives 0.78% (n = 44,000). Tsc2-/- p53-/- MEF, phospho-rpS6 immunofluorescence/PI, 24 h;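 also: plate controls were DMSO for no effect and rapamycin for full effect; nearly all actives have a fitted effect of over 50% in size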
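Cell-based qHTS: Tsc2-/- p53-/- MEF, 24 h cpd, 37 °C; fix/perm, anti-phospho-S6 Alexa-488 + PI; Acumen 488 nm scan; pS6/PI ratio, % positive cells; rapamycin 7.5 nM = inhibition ref; PI count = viability.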
* hit, by the source's call; i = inactive; u = inconclusive; x = not tested or not shown. Unless noted, calls follow the shape of the dose curve; as a rule, active = well fitted curve in the direction sought with a large enough effect; inconclusive = small, poorly fitted or top-dose-only effect, or another doubt; inactive = no such curve, though single readings can be large; an effect the other way counts as inactive or inconclusive. Unless noted, % is scaled to controls: 0 for no effect and ±100 for the full control effect; potency is read from the fitted curve at half-maximal effect.

SMILES | p53null 39C kill | S16 F2sN tox | SKOV3 invasion | p53null 32C kill | PMP22 txn prim | mTORC1 inh
O=C1NC(=O)[C@@H](c2cn3c4c(cccc24)CCC3)[C@H]1c1c[nH]c2ccccc12 | x | x | -20.4% | x | x | x
C=CC(=O)N1CCc2ccc(-n3c(=O)ccc4cnc5ccc(-c6cnn(C)c6)cc5c43)cc21 | x | x | 4.2% | x | x | x
CC(C)n1cnc2c(NCCc3ccc(O)cc3)nc(-c3csc4ccccc34)nc21 | x | x | -72.0% | x | x | x
Cc1cccc(C(=O)Nc2nc3c(s2)CCCC3)c1 | 12.6µM* | -19.1% | -13.6% | 12.6µM* | -17.8% | -5.0%
Cc1ccsc1CCN1C(=O)N(c2ccccc2)C(=O)C1CC(=O)Nc1ccc(Cl)cc1 (centres undefined) | 16.2% | 31.6µM* | 3.4% | -0.3% | u | -5.3%
CCc1ccc(-n2nc(CO)c(C(=O)NCC(c3ccccc3)c3ccccc3)n2)cc1 | -13.6% | 1.1% | -5.7% | -0.2% | -27.0% | 1.6%
COc1cccc(/C=N/Nc2nnc(C)n2N)c1OCc1ccccc1Cl | 17.8µM* | x | x | x | x | x
COC(=O)c1ccc(Nc2nc(-c3ccc(C)cc3)nc3ccccc23)cc1 | 15.8µM* | 2.0% | 26.9% | u | -30.9% | -5.8%
COc1ccc(C(=O)/C=C/c2cn(CC(O)CN3CCCCCC3)c3ccccc23)cc1OC (centres undefined) | u | -19.8% | -15.1% | 0.7% | u | -15.4%
COc1ccc(C(=O)Nc2c(C(=O)c3ccc(F)cc3)oc3ccccc23)cc1 | u | -1.5% | i | 2.2% | 10.2µM* | 0.6%
COc1ccc(C2=CC(c3cc(Br)ccc3F)n3c(nc4ccccc43)N2)cc1 (centres undefined) | 11.2µM* | -1.9% | i | 12.6µM* | u | -1.3%
CCc1ccc2nc(N3CCC(C(=O)O)CC3)sc2c1 | 5.01µM* | -3.0% | i | 7.94µM* | 23.7% | -1.5%
Cc1c(Cl)ccc2sc(N3CCN(C(=O)CCS(=O)(=O)c4ccc(F)cc4)CC3)nc12 | 29.7% | u | -4.6% | 3.1% | 11.9µM* | -18.5%
Nc1ccccc1NC(=O)c1ccc(CNc2nccc(-c3cccnc3)n2)cc1 | x | x | 30.1% | x | x | x
CCOc1ccn(-c2ccc(F)cc2)c(=O)c1C(=O)Nc1ccc(Oc2ccnc(N)c2Cl)c(F)c1 | x | x | 6.7% | x | x | x
CC1(C)CNc2cc(NC(=O)c3cccnc3NCc3ccncc3)ccc21 | x | x | 5.9% | x | x | x
Cc1cnc(Nc2ccc(CN3CCOCC3)cc2)nc1Nc1cccc(S(=O)(=O)NC(C)(C)C)c1 | x | x | -23.5% | x | x | x
Cc1ccc(-c2cn3ccc(C)cc3n2)cc1 | 0.794µM* | 10.2% | i | 0.631µM* | u | -4.4%
COc1cc(C)c(Sc2cnc(NC(=O)c3ccc(CNC(C)C(C)C)cc3)s2)cc1C(=O)N1CCN(C(C)=O)CC1 (centres undefined) | x | x | -10.0% | x | x | x
CN(CCCNC(=O)c1cc2c(Cl)nc3ccccc3c2s1)Cc1ccccc1 | 25.1µM* | u | u | u | u | 13.1µM*
CCOc1ccc(/C=C/c2nc3ccccc3n2S(=O)(=O)c2cccc(Cl)c2)cc1 | 6.31µM* | u | -14.4% | 12.6µM* | u | -1.0%
O=C(Nc1ccc(F)c(C(F)(F)F)c1)Nc1nnc(-c2ccncc2)s1 | x | x | -2.5% | x | x | x
CCn1c(=NC(=O)c2ccc3c(c2)OCCO3)sc2c(C)ccc(OC)c21 | u | 2.4% | i | -18.0% | 9.17µM* | -18.6%
C=C[C@@H]1CN2CCC1C[C@H]2[C@H](O)c1ccnc2ccc(OC)cc12 (some centres undefined) | x | x | -11.9% | x | x | x
CCCCc1ccc(NC(=O)c2cc3c(=O)n4ccccc4nc3s2)cc1 | -0.8% | 10.0% | -3.1% | -3.4% | -10.1% | 2.7%
